From PubChem BioAssay (NCATS)
Inconclusive results are not listed. Activity calls are given as the source filed them. Unless noted, the call rests on the fitted dose curve; in most records, active means well fitted curve in the direction sought with a large enough effect; inconclusive means small, poorly fitted or top-dose-only effect, or another doubt; inactive means no such curve, though single readings can be large; an effect the other way counts as inactive or inconclusive.

Tests used:
[1] = target: Cytochrome P450 1A2 (Homo sapiens) (UniProt P05177); test: p450-cyp1a2 (AID 410; calls by dose curve; further: potency means the concentration at half of the fitted maximal effect;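 on activity change, negative = inhibition: -100% = full effect of reference inhibitor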)
Outline: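 Read-out is luminescence from luciferin produced by CYP1A2 demethylation of Luciferin-ME (100uM, at Km). Detection reagent stopped the 60 min NADPH-dependent reaction; signals were normalized to 57 uM furafylline.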

[2] = target: Glucocorticoid receptor (Homo sapiens) (UniProt P04150); test: GR-GFP Redistribution (AID 450;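 active means compounds whose dose series gives a full or clear partial fitted curve of increased nuclear translocation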; further: potency means the concentration at half of the fitted maximal effect); conditions: U2OS GR-GFP nuclear translocation, laser cytometry, 2 h
[3] = target: Glucocorticoid receptor (Homo sapiens) (UniProt P04150); test: GR-EFC Redistribution (AID 451; calls by dose curve; further: potency means the concentration at half of the fitted maximal effect); conditions: CHO-K1 GR-EFC translocation, beta-gal luminescence, 2 h
Outline: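 CHO-K1 cells stably expressing nuclear-localized β-gal enzyme acceptor and GR fused C-terminally to the enzyme donor fragment; ligand-driven nuclear translocation restores β-gal by complementation. Compounds titrated up to 46 uM final, 2 h at 37 °C; luminescence read.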

[4] = target: Mitogen-activated protein kinase 10 (Mus musculus) (UniProt Q61831); test: JNK3 AlphaScreen Assay (AID 530; active means well fitted curve in either direction with a large enough effect, not every such curve was filed as active;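 further: kinase came from lysate of stimulated human HepG2 cells; signal reports phosphorylation of biotinylated GST-cJun 1-79 at Ser73 with 10 µM ATP; on the % scale 0 is the no-effect control and ±100 the full control effect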)
Outline: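 Biotinylated GST-cJun(1-79) served as substrate for JNK3 in HepG2 lysates stimulated with IL-1beta and TNF-alpha. ATP was 10 uM final, pH 7.6. Ser73 phosphorylation was quantified by AlphaScreen (680 nm excitation).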

[5] = target: 3',5'-cyclic-AMP phosphodiesterase 4B (Homo sapiens) (UniProt Q07343); test: qHTS Assay for Inhibitors of PDE-IV (AID 607; active means well fitted activation curve with a large enough effect in the main read-out, with a control signal flat, not every such curve was filed as active; further: % of control where 0% means no effect)
Outline: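 HEK293 ACTOne cells with CNG channel (1000/well), endogenous PDE4; membrane potential dye, compounds up to 22.9 uM final. Fluorescence Ex 535/Em 590; RO 20-1724 (100 uM final) as reference.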

[6] = target: Guanine nucleotide-binding protein G(i) subunit alpha-1 (Homo sapiens) (UniProt P63096); test: qHTS Assay for Inhibitors of RGS12 GoLoco Motif Activity (Green Fluorophore) (AID 879);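 further: 0% = labeled peptide with Gαi1 and full inhibition = labeled peptide alone without protein; negative values mean loss of peptide binding seen as reduced polarization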
Outline: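 A drop in FITC polarization marked displacement of the FITC-tagged RGS12 GoLoco peptide (10 nM) from Gαi1 (50 nM). Compounds were incubated 10 min at room temperature in Tris pH 7.5 buffer containing 150 mM NaCl, 0.1 mM GDP and 0.05% NP40; unlabeled peptide titration served as control.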

[7] = target: Cytochrome P450 3A4 (Homo sapiens) (UniProt P08684); test: qHTS Assay for Inhibitors and Substrates of Cytochrome P450 3A4 (AID 884); further: on the % scale 0 is the no-effect control and ±100 the full control effect; nearly all actives have a fitted effect of over 50% in size
Outline: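 Luminescent readout of luciferin produced by CYP3A4 (20 nM) dealkylation of Luciferin-PPXE, 25 uM (its KM). NADPH-driven reaction ran 60 min at RT after 10 min compound preincubation; data scaled to 57 uM ketoconazole as 100% inhibition.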

[8] = qHTS Assay for Identification of Small Molecule Antagonists for Thrombopoietin (TPO) Signaling Pathway (AID 918); conditions: TPO-dependent cell signaling reporter, antagonist mode; further: potency means the concentration at half of the fitted maximal effect; nearly all actives have a fitted effect of over 60% in size
Outline: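 Antagonist mode at EC50 TPO (26 pM) in IL-3-free medium; murine Ba/F3 cells with human TPO receptor and GPIIb-promoter luciferase, 24 hrs at 37 C before luminescent detection.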

[9] = target: Muscarinic acetylcholine receptor M1 (Rattus norvegicus) (UniProt P08482); test: qHTS Assay for Antagonists of Acetylcholine Muscarinic M1 Receptor: Kinetic Measurement of Intracellular Calcium Response (AID 943); further: nearly all actives have a fitted effect of over 75% in size; further: potency means the concentration at half of the fitted maximal effect;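 on activity change, negative = inhibition: Fluo-4 calcium signal as peak divided by basal fluorescence over 4 min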
Outline: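 Quantitative HTS in CHO-M1 (rat receptor) cells: 10 min compound exposure ahead of 100 nM carbachol, Fluo-4 fluorescence followed 4 min, value expressed as peak-to-basal ratio.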

[10] = target: Alpha-galactosidase (Coffea arabica) (UniProt Q42656); test: Counterscreen for Glucocerebrosidase Inhibitors: qHTS Assay for Coffee Bean alpha-Galactosidase at pH 4.5 (AID 957);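 further: plate controls were enzyme alone for no effect and no enzyme for full effect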
Outline: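 Quantitative HTS of compounds (0.7 nM to 77 uM) against coffee bean alpha-galactosidase at pH 4.5, measuring 4-methylumbelliferone fluorescence released from 80 uM substrate.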

[11] = target: Pyruvate kinase PKM (Homo sapiens) (UniProt P14618); test: qHTS Assay for Inhibitors of Human Muscle Pyruvate Kinase (AID 958)
Outline: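 Screening used highly purified human pyruvate kinase M2 under submaximal activity, with PEP at its Km and ADP below Km. After an hour at room temperature, ATP was read by luciferase luminescence.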

[12] = target: Alpha-galactosidase A (Homo sapiens) (UniProt P06280); test: Counterscreen for Glucocerebrosidase Inhibitors: qHTS Assay for Human alpha-Galactosidase at pH 4.5 (AID 992); further: 0% is about no effect
Outline: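 Steps: enzyme (2 nM final), then compound across 0.7 nM to 77 uM, then 80 uM fluorogenic galactopyranoside substrate; incubate 20 min at room temperature; quench at pH 10; measure fluorescence at 365/440 nm.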

[13] = target: Alpha-galactosidase (Coffea arabica) (UniProt Q42656); test: Counterscreen for Glucocerebrosidase Inhibitors: qHTS Assay for Coffee Bean alpha-Galactosidase at pH 5.9 (AID 998);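 further: plate controls were uninhibited enzyme for no effect and no-enzyme basal signal for full effect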
Outline: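 In 50 mM citric acid pH 5.9 with 0.005% Tween-20, coffee bean enzyme hydrolyses 80 uM 4-MU alpha-D-galactopyranoside over 20 min at RT. Activity is normalized to controls; AC50 comes from Hill-modelled concentration-response data.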

[14] = target: Cytochrome P450 2C9 (Homo sapiens) (UniProt P11712); test: qHTS Assay for Inhibitors and Substrates of Cytochrome P450 2C9 (AID 883); further: on the % scale 0 is the no-effect control and ±100 the full control effect; nearly all actives have a fitted effect of over 60% in size
Outline: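 A luminogenic readout tracked human CYP2C9 (10nM) converting deoxyluciferin (100uM, at KM) in 25mM KPO4 during 60 min at 37C with regenerated NADPH. Values normalized to 57uM sulphaphenazole as complete inhibition.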

[15] = target: Cytochrome P450 2D6 (Homo sapiens) (UniProt P10635); test: qHTS Assay for Inhibitors and Substrates of Cytochrome P450 2D6 (AID 891); further: nearly all actives have a fitted effect of over 60% in size; further: potency means the concentration at half of the fitted maximal effect;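 on activity change, negative = inhibition: luciferin methyl ether substrate demethylated by CYP2D6 with NADPH regeneration; on the % scale 0 is the no-effect control and ±100 the full control effect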
Outline: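 Luminescent read-out of luciferin formed by 5 nM human CYP2D6 demethylating 30 uM Luciferin-ME EGE (Km level) over 60 min at room temperature after NADPH regeneration addition. Data normalized to full inhibition by 1.43 uM quinidine.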

[16] = target: Cytochrome P450 2C19 (Homo sapiens) (UniProt P33261); test: qHTS Assay for Inhibitors and Substrates of Cytochrome P450 2C19 (AID 899); further: on the % scale 0 is the no-effect control and ±100 the full control effect; nearly all actives have a fitted effect of over 60% in size
Outline: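 NADPH-dependent conversion of Luciferin-H EGE (10uM, at KM) by 5nM enzyme in 50mM KPO4, 60 min at 37C following 10 min compound preincubation. Stopped with luciferin detection buffer; luminescence read after 20 min.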

[17] = AP1 Signaling Pathway (AID 357; active means well fitted curve in either direction with a large enough effect, not every such curve was filed as active;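 further: ME-180 reporter cells stimulated with EGF at its EC50 level; on the % scale 0 is the no-effect control and ±100 the full control effect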); conditions: ME-180 AP-1-bla reporter, EGF-induced, beta-lactamase ratio, 5 h; at 17.2 µM (top of the series) unless noted
Outline: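 Titration-series screen for positive or negative modulators of EC50 EGF-induced signaling in ME-180 cells carrying an AP-1-driven beta-lactamase reporter. After 5 hours at 37 degrees Celsius, CCF4 460nm/530nm emission ratio gave %Activity; AC50 values derived.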

[18] = qHTS Assay for Identification of Small Molecule Agonists for Hypoxia Response Element Signaling Pathway (AID 914; active means well fitted activation curve with a large enough effect in the signal ratio, with a control signal flat, not every such curve was filed as active; the % refers to the signal ratio; further: potency means the concentration at half of the fitted maximal effect; on activation: % of control where 0% means no effect); conditions: ME-180 (cervical carcinoma) HRE-bla reporter, beta-lactamase ratio, CoCl2, 17 h; activation: hits give high values
Outline: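 Reporter activity (beta-lactamase, CCF4 460nm/530nm ratio) in HRE-bla ME-180 cells is recorded after 17 h compound exposure with EC50 CoCl2 at 37 degrees Celsius. AC50 values come from titration data.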

[19] = qHTS Assay for Identification of Small Molecule Antagonists for NFkB Signaling Pathway (AID 895; active means well fitted inhibition curve with a large enough effect in the signal ratio, with a control signal flat, not every such curve was filed as active; the % refers to the signal ratio; further: on the % scale 0 is the no-effect control and ±100 the full control effect)
Outline: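 NFkB-bla ME-180 cervical carcinoma cells with beta-lactamase reporter under NFkB response element; compounds added, then TNF alpha at 10 pM final (EC50), 5 h at 37 C. LiveBLAzer substrate 2 h, room temperature; emission 460/530 nm at 405 nm excitation.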

[20] = target: Pyruvate kinase PKM (Homo sapiens) (UniProt P14618); test: qHTS Assay for Activators of Human Muscle Pyruvate Kinase (AID 954; active means well fitted curve in the direction sought with a large enough effect, not every such curve was filed as active;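 further: 0% = uninhibited enzyme and -100% = no enzyme or full thiadiazolimine inhibition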)
Outline: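 Compound pinned into substrate mix (0.5 mM PEP, 0.1 mM ADP), then 0.1 nM PKM2 added; 1 h, RT. Stop/detection luciferase reagent added, luminescence read. Normalized to no-inhibition and no-enzyme or reference-inhibitor controls.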

Cytochrome P450 2C9 (Homo sapiens), sequence (P11712 whole entry, looked up): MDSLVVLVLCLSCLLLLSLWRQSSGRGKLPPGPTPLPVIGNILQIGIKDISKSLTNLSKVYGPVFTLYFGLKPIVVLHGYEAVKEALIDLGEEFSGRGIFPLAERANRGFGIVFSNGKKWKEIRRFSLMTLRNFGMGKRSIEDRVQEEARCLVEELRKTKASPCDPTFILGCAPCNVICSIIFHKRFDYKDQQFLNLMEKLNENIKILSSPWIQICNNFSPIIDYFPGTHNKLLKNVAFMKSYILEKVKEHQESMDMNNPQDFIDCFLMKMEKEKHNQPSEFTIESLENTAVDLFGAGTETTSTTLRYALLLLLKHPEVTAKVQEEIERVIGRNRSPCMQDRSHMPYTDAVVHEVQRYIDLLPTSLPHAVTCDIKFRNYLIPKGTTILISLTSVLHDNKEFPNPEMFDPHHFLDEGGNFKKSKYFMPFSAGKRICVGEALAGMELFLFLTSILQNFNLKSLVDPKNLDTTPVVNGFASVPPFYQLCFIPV
Glucocorticoid receptor (Homo sapiens), sequence (P04150 whole entry, looked up, the tested form may be a part): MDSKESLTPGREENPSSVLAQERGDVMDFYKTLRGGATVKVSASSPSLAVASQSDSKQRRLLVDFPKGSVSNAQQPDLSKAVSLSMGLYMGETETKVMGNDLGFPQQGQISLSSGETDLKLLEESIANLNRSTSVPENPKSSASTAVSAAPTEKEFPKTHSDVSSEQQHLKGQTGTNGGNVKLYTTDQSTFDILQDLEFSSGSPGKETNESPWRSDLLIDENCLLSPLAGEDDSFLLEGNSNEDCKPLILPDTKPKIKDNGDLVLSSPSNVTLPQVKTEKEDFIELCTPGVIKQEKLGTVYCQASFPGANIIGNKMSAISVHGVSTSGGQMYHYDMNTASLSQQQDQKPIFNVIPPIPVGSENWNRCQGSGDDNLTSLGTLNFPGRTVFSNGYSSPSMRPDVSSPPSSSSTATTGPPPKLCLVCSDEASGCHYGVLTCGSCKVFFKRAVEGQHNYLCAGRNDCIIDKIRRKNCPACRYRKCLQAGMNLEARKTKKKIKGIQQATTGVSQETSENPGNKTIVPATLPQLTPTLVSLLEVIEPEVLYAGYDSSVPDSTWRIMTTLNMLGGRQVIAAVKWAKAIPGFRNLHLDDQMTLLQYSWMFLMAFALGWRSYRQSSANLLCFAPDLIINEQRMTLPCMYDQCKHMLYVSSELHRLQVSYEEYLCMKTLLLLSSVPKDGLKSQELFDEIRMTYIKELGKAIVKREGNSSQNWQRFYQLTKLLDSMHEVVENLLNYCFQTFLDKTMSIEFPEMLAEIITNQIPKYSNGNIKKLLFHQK
Cytochrome P450 1A2 (Homo sapiens), sequence (P05177 whole entry, looked up): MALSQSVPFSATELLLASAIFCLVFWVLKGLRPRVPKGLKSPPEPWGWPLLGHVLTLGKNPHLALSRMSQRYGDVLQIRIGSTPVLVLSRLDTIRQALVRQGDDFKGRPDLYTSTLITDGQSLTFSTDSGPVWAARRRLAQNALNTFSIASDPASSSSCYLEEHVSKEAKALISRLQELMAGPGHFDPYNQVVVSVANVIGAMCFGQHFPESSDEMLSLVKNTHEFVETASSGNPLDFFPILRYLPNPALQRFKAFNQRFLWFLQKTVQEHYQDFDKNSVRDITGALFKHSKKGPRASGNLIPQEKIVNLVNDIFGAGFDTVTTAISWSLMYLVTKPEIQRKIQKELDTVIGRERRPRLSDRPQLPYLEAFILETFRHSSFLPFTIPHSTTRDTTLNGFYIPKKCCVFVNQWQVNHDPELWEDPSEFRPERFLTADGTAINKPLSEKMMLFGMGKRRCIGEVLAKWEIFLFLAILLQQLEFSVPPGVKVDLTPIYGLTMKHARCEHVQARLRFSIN
Alpha-galactosidase (Coffea arabica), sequence (Q42656 whole entry, looked up): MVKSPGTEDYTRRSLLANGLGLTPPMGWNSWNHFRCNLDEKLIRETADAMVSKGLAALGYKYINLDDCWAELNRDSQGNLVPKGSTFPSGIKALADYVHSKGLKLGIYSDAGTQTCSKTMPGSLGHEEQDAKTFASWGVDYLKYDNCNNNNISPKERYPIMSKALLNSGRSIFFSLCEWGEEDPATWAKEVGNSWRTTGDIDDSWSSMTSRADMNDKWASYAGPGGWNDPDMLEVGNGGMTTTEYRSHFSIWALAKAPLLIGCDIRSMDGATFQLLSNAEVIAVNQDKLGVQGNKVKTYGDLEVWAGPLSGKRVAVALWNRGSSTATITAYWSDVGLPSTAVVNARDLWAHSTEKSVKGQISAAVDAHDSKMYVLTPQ
Cytochrome P450 2C19 (Homo sapiens), sequence (P33261 whole entry, looked up): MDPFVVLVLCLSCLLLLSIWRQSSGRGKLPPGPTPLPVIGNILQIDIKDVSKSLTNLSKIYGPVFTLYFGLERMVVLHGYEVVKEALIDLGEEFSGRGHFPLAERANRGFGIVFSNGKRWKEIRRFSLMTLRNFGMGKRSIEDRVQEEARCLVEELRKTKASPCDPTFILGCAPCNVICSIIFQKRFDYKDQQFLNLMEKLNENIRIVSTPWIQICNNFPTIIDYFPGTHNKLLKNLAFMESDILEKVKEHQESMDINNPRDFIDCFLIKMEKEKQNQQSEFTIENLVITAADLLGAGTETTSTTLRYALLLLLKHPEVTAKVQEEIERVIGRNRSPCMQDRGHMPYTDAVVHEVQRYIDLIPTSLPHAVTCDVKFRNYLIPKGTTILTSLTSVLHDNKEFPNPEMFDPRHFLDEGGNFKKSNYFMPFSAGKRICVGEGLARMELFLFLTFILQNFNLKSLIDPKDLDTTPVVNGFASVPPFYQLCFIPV
Cytochrome P450 2D6 (Homo sapiens), sequence (P10635 whole entry, looked up): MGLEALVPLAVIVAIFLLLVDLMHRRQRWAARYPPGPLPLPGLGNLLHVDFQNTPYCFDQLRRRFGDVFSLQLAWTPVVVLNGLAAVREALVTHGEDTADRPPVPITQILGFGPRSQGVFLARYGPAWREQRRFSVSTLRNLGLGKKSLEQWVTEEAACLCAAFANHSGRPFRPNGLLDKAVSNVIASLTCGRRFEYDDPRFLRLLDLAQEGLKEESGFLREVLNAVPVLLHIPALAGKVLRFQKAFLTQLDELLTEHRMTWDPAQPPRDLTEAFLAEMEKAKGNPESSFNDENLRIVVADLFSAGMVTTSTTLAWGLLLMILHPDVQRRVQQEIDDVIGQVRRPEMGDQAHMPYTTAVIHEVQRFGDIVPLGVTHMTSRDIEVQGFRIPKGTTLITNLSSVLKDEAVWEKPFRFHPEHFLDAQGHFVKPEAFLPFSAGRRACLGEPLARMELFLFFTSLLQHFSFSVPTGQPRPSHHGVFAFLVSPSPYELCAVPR
3',5'-cyclic-AMP phosphodiesterase 4B (Homo sapiens), sequence (Q07343 whole entry, looked up): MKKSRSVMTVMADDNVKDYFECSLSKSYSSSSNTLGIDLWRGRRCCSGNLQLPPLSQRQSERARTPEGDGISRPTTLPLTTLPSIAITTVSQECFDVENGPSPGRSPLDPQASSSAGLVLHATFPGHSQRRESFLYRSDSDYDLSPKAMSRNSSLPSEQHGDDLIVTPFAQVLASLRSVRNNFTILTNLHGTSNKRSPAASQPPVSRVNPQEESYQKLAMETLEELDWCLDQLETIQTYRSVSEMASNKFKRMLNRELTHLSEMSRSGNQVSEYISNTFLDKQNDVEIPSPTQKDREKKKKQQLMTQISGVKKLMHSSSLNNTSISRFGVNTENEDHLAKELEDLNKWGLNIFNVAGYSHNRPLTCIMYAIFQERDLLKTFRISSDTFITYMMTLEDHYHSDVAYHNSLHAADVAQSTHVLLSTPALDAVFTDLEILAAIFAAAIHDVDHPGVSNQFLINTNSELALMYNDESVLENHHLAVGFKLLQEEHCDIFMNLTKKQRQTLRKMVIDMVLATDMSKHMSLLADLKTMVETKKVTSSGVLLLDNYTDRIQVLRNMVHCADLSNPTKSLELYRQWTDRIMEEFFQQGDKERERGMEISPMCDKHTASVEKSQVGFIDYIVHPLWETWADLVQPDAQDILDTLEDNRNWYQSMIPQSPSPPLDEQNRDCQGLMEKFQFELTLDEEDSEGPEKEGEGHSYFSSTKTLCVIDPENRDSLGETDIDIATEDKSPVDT
Guanine nucleotide-binding protein G(i) subunit alpha-1 (Homo sapiens), sequence (P63096 whole entry, looked up): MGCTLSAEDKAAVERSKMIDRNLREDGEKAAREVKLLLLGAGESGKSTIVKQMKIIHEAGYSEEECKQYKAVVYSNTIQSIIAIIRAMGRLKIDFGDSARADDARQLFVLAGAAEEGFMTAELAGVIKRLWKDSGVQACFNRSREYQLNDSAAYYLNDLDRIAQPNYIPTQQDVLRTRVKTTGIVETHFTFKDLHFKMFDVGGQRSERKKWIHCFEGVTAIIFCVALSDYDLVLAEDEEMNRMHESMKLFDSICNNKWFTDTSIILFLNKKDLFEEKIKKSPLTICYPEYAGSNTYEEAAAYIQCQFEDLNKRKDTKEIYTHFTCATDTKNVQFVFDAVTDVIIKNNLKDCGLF
Pyruvate kinase PKM (Homo sapiens), sequence (P14618 whole entry, looked up): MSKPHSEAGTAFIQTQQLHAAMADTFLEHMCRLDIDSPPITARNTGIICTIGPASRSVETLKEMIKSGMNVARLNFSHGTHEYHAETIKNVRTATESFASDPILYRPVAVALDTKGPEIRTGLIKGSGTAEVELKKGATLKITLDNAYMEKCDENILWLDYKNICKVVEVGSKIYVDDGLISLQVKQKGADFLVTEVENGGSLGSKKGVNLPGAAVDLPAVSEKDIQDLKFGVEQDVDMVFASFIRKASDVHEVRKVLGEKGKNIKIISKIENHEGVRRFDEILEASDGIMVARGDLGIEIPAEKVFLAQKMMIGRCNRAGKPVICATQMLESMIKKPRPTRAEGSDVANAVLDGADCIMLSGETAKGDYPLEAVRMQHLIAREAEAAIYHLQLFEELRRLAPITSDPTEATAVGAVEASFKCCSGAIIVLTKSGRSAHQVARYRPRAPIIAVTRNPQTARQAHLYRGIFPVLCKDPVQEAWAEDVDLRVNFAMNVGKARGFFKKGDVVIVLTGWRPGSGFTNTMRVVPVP

C[C@]12Cc3cn4c(nc3C=C1CC[C@H]1[C@@H]2CC[C@@]2(C)[C@H]1CC[C@@]2(O)C#N)nc1ccccc14
inactive: Potency [2] > 46 µM | Potency [3] > 46 µM | outcome [4] | outcome [5] | Potency [6] | Potency [7] | Potency [9] | outcome [10] | Potency [11] | outcome [12] | outcome [13]
active: Potency [1] 15.8 µM | Potency [8] 10 µM

C[C@@H](CO)NC(=O)[C@H]1C=C2c3cccc4[nH]cc(c34)C[C@H]2N(C)C1
active: Potency [1] 31.6 µM | Potency [15] 12.6 µM
inactive: Potency [2] > 46 µM | Potency [3] > 46 µM | outcome [4] | outcome [5] | Potency [14] | Potency [16]

Nc1c(C(=O)NCc2ccco2)c2nc3ccccc3nc2n1CCN1CCCCC1
inactive: activity change, negative = inhibition [17] 29.1% | Potency [2] > 20.6 µM
active: Potency [18] 7.94 µM

C[C@H]1C(=O)O[C@H]2CCN3CC=C(COC(=O)[C@](C)(O)[C@@]1(C)O)[C@H]23
inactive: Potency [1] | Potency [2] > 46 µM | Potency [3] > 46 µM | outcome [4] | Potency [14] | Potency [15] | Potency [16]

CO[C@@H](C)[C@](O)(C(=O)OC1=CCN2CC[C@H](O)[C@H]12)C(C)C
inactive: Potency [1] | Potency [2] > 46 µM | Potency [3] > 46 µM | outcome [4] | outcome [5] | Potency [14] | Potency [15] | Potency [16]

CC[C@H]1[C@@H]2C[C@@H]3[C@@H]4N(C)c5ccccc5[C@@]45C[C@@H]([C@H]2[C@@H]5O)N3[C@@H]1O
inactive: Potency [1] | Potency [2] > 46 µM | Potency [3] > 46 µM | outcome [4] | Potency [14] | Potency [16]
active: Potency [15] 3.16 µM

NC(=O)c1ccc(OC[C@H](O)CN2CC=C(c3ccc(F)cc3)CC2)cc1
active: Potency [9] 6.31 µM
inactive: activity change, negative = inhibition [17] 18.4% [at 38 µM] | Potency [2] > 46 µM | Potency [3] > 46 µM | outcome [5] | Potency [6] | Potency [19] | activation [18] -0.382% | outcome [20] | outcome [10] | outcome [12] | outcome [13]
